Screening data as filed in PubChem BioAssay.
The list is not random: actives were taken first. Their share in the collection is about 8%.
RORgamma inh: ROR gamma (mouse) transcription inhibition; P51450; Drosophila S2 Gal4-RORgamma UAS-luciferase reporter, 20 h; Potency, µM (titrated, usually from 53.6 µM), inactives show top-dose activity change, negative = inhibition, most hits filed as inhibitors; 5.4% of 310,000 active; AID 2551; also: potency is read from the fitted curve at half-maximal effect; nearly all actives have a fitted effect of over 60% in size
Target sequence (P51450 whole entry, looked up, the tested form may be a part): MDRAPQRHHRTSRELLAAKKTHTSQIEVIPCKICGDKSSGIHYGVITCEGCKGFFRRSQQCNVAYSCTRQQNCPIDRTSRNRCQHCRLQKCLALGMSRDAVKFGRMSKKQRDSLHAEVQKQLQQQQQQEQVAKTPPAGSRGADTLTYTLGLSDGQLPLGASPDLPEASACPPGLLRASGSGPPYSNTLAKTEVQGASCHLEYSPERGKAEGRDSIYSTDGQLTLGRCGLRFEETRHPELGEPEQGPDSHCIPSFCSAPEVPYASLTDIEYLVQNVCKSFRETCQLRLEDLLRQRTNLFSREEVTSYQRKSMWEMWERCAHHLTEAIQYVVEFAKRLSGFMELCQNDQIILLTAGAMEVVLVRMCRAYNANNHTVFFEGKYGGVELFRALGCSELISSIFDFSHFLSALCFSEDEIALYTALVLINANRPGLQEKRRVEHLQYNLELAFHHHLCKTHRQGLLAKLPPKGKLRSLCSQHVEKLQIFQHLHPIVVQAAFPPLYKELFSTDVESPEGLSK
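ROR gamma transcriptional activity was tracked as Gal4-UAS luciferase output in stably transfected Drosophila Schneider cells, with compound added 1 hr before 700 uM copper sulfate induction and a 20 hr ambient-temperature incubation.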
ELG1 repair inh: ELG1-dependent DNA repair inhibition. HEK293T ELG1-luciferase reporter, luminescence, 16 h; DNA damage induced by 5-fluorouridine. Potency, µM (highest dose often 46.1 µM), for inactives: at the highest dose activity change, negative = inhibition, hits mostly inhibitors. 2.3% of 330,000 active. AID 504467; also: potency is read from the fitted curve at half-maximal effect; nearly all actives have a fitted effect of over 55% in size
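HEK293T cells expressing luciferase-tagged ELG1 (2,000/well) received 5-Fluorouridine plus compound or DMSO for 16 hr at 37 °C. Luciferase was read by ONE-Glo luminescence after 30 min at room temperature.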
Coupling enz: coupling enzyme interference in Giardia aldolase counter-screen; coupling enzyme system counterscreen, AmpLite Red fluorescence; activity change, negative = inhibition, % at 58.2 µM, hits read low; 0.67% of 290,000 active; AID 2472; in the data active = activity change below about -30%
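Counterscreen of the coupled detection system alone, without aldolase: glyceraldehyde-3-phosphate coupling enzymes plus AmpLite Red readout. Compounds at 57.5 uM final, 10 min RT preincubation, 20 min RT reaction, fluorescence 525/598 nm.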
TSHR antag: blocks TSH signaling through the human TSH receptor; activity change, negative = inhibition, % at 11.5 µM; TSHR-expressing cells, TSH-stimulated cAMP HTRF, 2 h; active compounds read low; AID 504810; P16473; 0.2% of 330,000 active;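 active = activity change below a set negative limit, meaning inhibition stronger than a set level, cut at about -70% in these data; inconclusive = activity change between two set negative limits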
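Read-out is FRET at 665 nm (cryptate excitation 337 nm) from a cryptate-tagged anti-cAMP antibody, competed by cell cAMP against cAMP-d2. Compounds are tested on freshly harvested TSHR cells challenged with 4nM TSH (EC80) for 2 hours at 37 deg C.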
Gal4-VP16 FLuc: Gal4-VP16 reporter inhibition counter-screen. Drosophila S2 Gal4-VP16 UAS-luciferase, luminescence, 20 h. Potency, µM (series often up to 53.6 µM), for inactives: at the top dose activity, negative = inhibition, hits mostly inhibitors. 3.5% of 310,000 active;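 also: Gal4-VP16 expression switched on by copper sulfate through the metallothionein promoter; potency is read from the fitted curve at half-maximal effect; nearly all actives have a fitted effect of over 50% in size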
An asterisk follows results filed as active; [ ] = another dose, or the depositor's remark. Unless noted, calls follow the shape of the dose curve; as a rule, active = well fitted curve in the direction sought with a large enough effect; inconclusive = small, poorly fitted or top-dose-only effect, or another doubt; inactive = no such curve, though single readings can be large; an effect the other way counts as inactive or inconclusive. % is scaled to controls: 0 for no effect and ±100 for the full control effect.

How did Cc1ccc(NC(=O)CSCC(=O)N(C)CC(=O)Nc2ccccc2C(F)(F)F)cc1 do in these assays?
ELG1 repair inh: 4%; TSHR antag: 12

Results for CCOc1cc(NC(=S)Nc2ccccc2)c(OCC)cc1NC(=O)c1ccc(OC)cc1 ?
RORgamma inh: 4µM*; ELG1 repair inh: inconclusive; Coupling enz: -8; TSHR antag: 18; Gal4-VP16 FLuc: 11µM*

How did O=C(/C=C/c1cccc(F)c1)c1ccc(N2CCOCC2)cc1 do in these assays?
RORgamma inh: inconclusive; ELG1 repair inh: inconclusive; Coupling enz: 1; TSHR antag: -21; Gal4-VP16 FLuc: 22µM*

What do the screens show for `COc1cccc(S(=O)(=O)Nc2ccc(C(=O)N3CCCCCC3)cc2)c1`?
RORgamma inh: 8.9µM*; ELG1 repair inh: -10%; Coupling enz: 2; TSHR antag: 0; Gal4-VP16 FLuc: 8.9µM*

How did O=C(N/N=C/c1[nH]c2ccccc2c1Cl)c1cccc(Br)c1 do in these assays?
RORgamma inh: 3.2µM*; ELG1 repair inh: inconclusive; Coupling enz: -1; TSHR antag: -1; Gal4-VP16 FLuc: 7.9µM*

Results for CC1C(=O)C(=O)C=CN1C (stereo unspecified) ?
RORgamma inh: -7%; Gal4-VP16 FLuc: -1%

How did CC(=O)Nc1ccc2cc3ccc(NC(C)=O)cc3nc2c1 do in these assays?
RORgamma inh: -15%; ELG1 repair inh: inconclusive; Coupling enz: -33*; TSHR antag: -16; Gal4-VP16 FLuc: -20%

How did Cc1ccc(NC(=O)Cc2nnc(SCC(=O)NC3=NCCS3)n2C)cc1 do in these assays?
RORgamma inh: -1%; ELG1 repair inh: 7%; Coupling enz: 0; TSHR antag: 1; Gal4-VP16 FLuc: -13%

What do the screens show for `Cc1c(Cl)cccc1N1C(=O)CC(NNC(=O)c2ccc3c(c2)OCO3)C1=O` (stereo unspecified)?
ELG1 repair inh: 16%

How did Cc1ccc(C(=O)CSc2nnc(COc3ccc(C#N)cc3)n2-c2ccccc2)cc1 do in these assays?
RORgamma inh: 33%; ELG1 repair inh: 2%; Coupling enz: 2; TSHR antag: -12; Gal4-VP16 FLuc: -2%

Results for CCN(CC)c1ccc(NC(=S)NC(=O)Cc2ccccc2)cc1 ?
RORgamma inh: 2.5µM*; ELG1 repair inh: 9%; Coupling enz: 1; TSHR antag: 9; Gal4-VP16 FLuc: 2.5µM*

What do the screens show for `O=C(CCc1nc(-c2ccccc2)no1)NC1CCCCCC1`?
ELG1 repair inh: 5%; TSHR antag: -10

What do the screens show for `CC(C)(C)C1CCc2c(sc(N)c2C(N)=O)C1` (stereo unspecified)?
RORgamma inh: 0%; ELG1 repair inh: inconclusive; Coupling enz: -19; TSHR antag: -5; Gal4-VP16 FLuc: 16µM*

Results for CCc1nnc(NC2=NCCC2)s1 ?
RORgamma inh: -24%; ELG1 repair inh: 14%; Coupling enz: 0; TSHR antag: 12; Gal4-VP16 FLuc: 18µM*

Results for CCCN(C(=O)COC(=O)CSc1ccc([N+](=O)[O-])cc1)C1CCS(=O)(=O)C1 (stereo unspecified) ?
ELG1 repair inh: 21%; TSHR antag: -18

What do the screens show for `CC(C)C[C@H](NC(=O)[C@H](CO)NC(=O)[C@@H]1CCCN1C(=O)[C@H](Cc1ccc(O)cc1)NC(=O)[C@H](CC(C)C)NC(=O)[C@H](CC(C)C)NC(=O)[C@@H]1CCCN1C(=O)[C@@H](NC(=O)[C@H](CO)NC(=O)[C@H](CO)NC(=O)[C@H](CO)NC(=O)[C@H](CO)NC(=O)[C@@H]1CCCN1C(=O)[C@@H](NC(=O)[C@@H](N)CO)C(C)C)[C@@H](C)O)C(=O)N[C@@H](C)C(=O)N[C@@H](CC(C)C)C(=O)N1CCC[C@H]1C(=O)N[C@@H](C)C(=O)N1CCC[C@H]1C(=O)O`?
RORgamma inh: 8%; Coupling enz: 2; Gal4-VP16 FLuc: -5%

What do the screens show for `OC(c1ccccc1)(c1ccccc1)C1CCN(C(=S)NCCc2ccccc2)CC1`?
RORgamma inh: 13µM*; ELG1 repair inh: inconclusive; Coupling enz: 1; TSHR antag: -19; Gal4-VP16 FLuc: inconclusive

What do the screens show for `O=C(NCc1ccc(F)cc1)c1ccc(CS(=O)Cc2ccccc2Cl)o1` (stereo unspecified)?
RORgamma inh: inconclusive; ELG1 repair inh: -13%; TSHR antag: -4; Gal4-VP16 FLuc: 0%
